Reference: the supplement of paper PMC6658780
Counter-ions that a name gives are not always drawn. ± gives the standard deviation of the averaged measurements.

tested on: Escherichia coli ATCC BAA-2469; assay: percent growth inhibition of drug alone vs DMSO control; higher = more growth inhibition; conditions: antibiotic (0.125x MIC): none (0.1% DMSO); 7 µM
Method: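 Prestwick drugs tested at 20 uM and 7 uM with an antibiotic at 0.125x MIC (16 mg/L when MIC >128 mg/L) against E. coli ATCC BAA-2469 (NDM-1) in CAMHB, 384-well plates, duplicate runs. Percent growth inhibition was computed from OD600 (24 h minus 0 h) relative to DMSO wells. Drug + DMSO-only wells are also given. […]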

SMILES | percent growth inhibition of drug alone [%]
O=c1[nH]c(=O)n([C@H]2C[C@H](O)[C@@H](CO)O2)cc1C(F)(F)F [Trifluridine] | 4.84 ± 4.7
CCCCCCCCNC(C)C(O)c1ccc(SC(C)C)cc1 (stereo unspecified) [Suloctidil] | 7.25 ± 11
O=C1c2c(O)ccc(O)c2C(=O)c2c(NCCNCCO)ccc(NCCNCCO)c21 [Mitoxantrone dihydrochloride] | 7.78 ± 5.1
C#C[C@]1(OC(C)=O)CC[C@H]2[C@@H]3CCC4=C[C@@H](OC(C)=O)CC[C@@H]4[C@H]3CC[C@@]21C [Ethynodiol diacetate] | -1.57 ± 7.4
CC(=O)c1ccc2c(c1)N(CCCN1CCC(CCO)CC1)c1ccccc1S2 [Piperacetazine] | 0.548 ± 3.2
O=C(N[C@H](CO)[C@H](O)c1ccc([N+](=O)[O-])cc1)C(Cl)Cl [Chloramphenicol] | 27.7 ± 12
CC(=O)OC[C@H]1O[C@@H]([S-])[C@H](OC(C)=O)[C@@H](OC(C)=O)[C@@H]1OC(C)=O.CCP(CC)CC.[Au+] [Auranofin] | 5.6 ± 2.6
OC(CCN1CCCC1)(c1ccccc1)C1CCCCC1 (stereo unspecified) [Procyclidine hydrochloride] | 3.3 ± 1.6
NC(=O)N/N=C/c1ccc([N+](=O)[O-])o1 [Nitrofural] | 5.6 ± 7.3
CO/N=C(\C(=O)N[C@@H]1C(=O)N2C(C(=O)O)=C(COC(N)=O)CS[C@H]12)c1ccco1 [Cefuroxime sodium salt] | -0.846 ± 2.2
O=C(Nc1ccc([N+](=O)[O-])cc1Cl)c1cc(Cl)ccc1O [Niclosamide] | 2.78 ± 1.6
CCC[C@@H]1C[C@@H](C(=O)N[C@@H]([C@H]2O[C@H](SC)[C@H](O)[C@@H](O)[C@H]2O)[C@H](C)Cl)N(C)C1 [Clindamycin hydrochloride] | 12.8 ± 13
Cc1c(OCC(F)(F)F)ccnc1C[S+]([O-])c1nc2ccccc2[nH]1 (stereo unspecified) [Lansoprazole] | 2.04 ± 3.3
N[C@@H]1CCCCN(c2c(F)cc3c(=O)c(C(=O)O)cn(C4CC4)c3c2Cl)C1 [Besifloxacin hydrochloride] | 3.86 ± 3.6
N=C(NCCCCCCNC(=N)NC(=N)Nc1ccc(Cl)cc1)NC(=N)Nc1ccc(Cl)cc1 [Chlorhexidine] | 103 ± 2.7
Cc1nnc(NS(=O)(=O)c2ccc(N)cc2)s1 [Sulfamethizole] | 2.42 ± 3
CCCNC(C)(C)COC(=O)c1ccccc1 [Meprylcaine hydrochloride] | 0.029 ± 2.2
Nc1nnc(-c2cccc(Cl)c2Cl)c(N)n1 [Lamotrigine] | 2.35 ± 0.19
COc1cc(C(=O)NCc2ccc(OCCN(C)C)cc2)cc(OC)c1OC [Trimethobenzamide hydrochloride] | 2.6 ± 2.7
COc1ccc2c(c1)c(CC(=O)OCC(=O)O)c(C)n2C(=O)c1ccc(Cl)cc1 [Acemetacin] | 2.19 ± 1
CCN(CC)CCNC(=O)c1cc(Br)c(N)cc1OC [Bromopride] | -0.123 ± 0.93

same assay, conditions: antibiotic (0.125x MIC): none (0.1% DMSO); 20 µM

SMILES | percent growth inhibition of drug alone [%]
O=c1[nH]c(=O)n([C@H]2C[C@H](O)[C@@H](CO)O2)cc1C(F)(F)F [Trifluridine] | 11.3 ± 6.5
CO[C@H]1/C=C/O[C@@]2(C)Oc3c(C)c(O)c4c(O)c(c5c(nc6cc(C)ccn65)c4c3C2=O)NC(=O)/C(C)=C\C=C\[C@H](C)[C@H](O)[C@@H](C)[C@@H](O)[C@@H](C)[C@H](OC(C)=O)[C@@H]1C [Rifaximin] | 102 ± 7.8
CCCCCCCCNC(C)C(O)c1ccc(SC(C)C)cc1 (stereo unspecified) [Suloctidil] | 10.4 ± 16
C#C[C@]1(OC(C)=O)CC[C@H]2[C@@H]3CCC4=C[C@@H](OC(C)=O)CC[C@@H]4[C@H]3CC[C@@]21C [Ethynodiol diacetate] | -0.574 ± 3.8
CO[C@H]1/C=C/O[C@@]2(C)Oc3c(C)c(O)c4c(O)c(c(/C=N/N5CCN(C6CCCC6)CC5)c(O)c4c3C2=O)NC(=O)/C(C)=C\C=C\[C@H](C)[C@H](O)[C@@H](C)[C@@H](O)[C@@H](C)[C@H](OC(C)=O)[C@@H]1C [Rifapentine] | 112 ± 10
CC(=O)c1ccc2c(c1)N(CCCN1CCC(CCO)CC1)c1ccccc1S2 [Piperacetazine] | 0.302 ± 2.2
CC(=O)OC[C@H]1O[C@@H]([S-])[C@H](OC(C)=O)[C@@H](OC(C)=O)[C@@H]1OC(C)=O.CCP(CC)CC.[Au+] [Auranofin] | 20.1 ± 20
OC(CCN1CCCC1)(c1ccccc1)C1CCCCC1 (stereo unspecified) [Procyclidine hydrochloride] | -0.85 ± 5
NC(=O)N/N=C/c1ccc([N+](=O)[O-])o1 [Nitrofural] | 32.1 ± 18
CO/N=C(\C(=O)N[C@@H]1C(=O)N2C(C(=O)O)=C(COC(N)=O)CS[C@H]12)c1ccco1 [Cefuroxime sodium salt] | -0.542 ± 0.39
O=C(Nc1ccc([N+](=O)[O-])cc1Cl)c1cc(Cl)ccc1O [Niclosamide] | 14.5 ± 19
CCC[C@@H]1C[C@@H](C(=O)N[C@@H]([C@H]2O[C@H](SC)[C@H](O)[C@@H](O)[C@H]2O)[C@H](C)Cl)N(C)C1 [Clindamycin hydrochloride] | 35.5 ± 16
Cc1c(OCC(F)(F)F)ccnc1C[S+]([O-])c1nc2ccccc2[nH]1 (stereo unspecified) [Lansoprazole] | 4.77 ± 4.3
N=C(NCCCCCCNC(=N)NC(=N)Nc1ccc(Cl)cc1)NC(=N)Nc1ccc(Cl)cc1 [Chlorhexidine] | 106 ± 2.6
Cc1nnc(NS(=O)(=O)c2ccc(N)cc2)s1 [Sulfamethizole] | -3.23 ± 2.1
CCCNC(C)(C)COC(=O)c1ccccc1 [Meprylcaine hydrochloride] | -0.823 ± 0.32
Nc1nnc(-c2cccc(Cl)c2Cl)c(N)n1 [Lamotrigine] | 1.91 ± 1.2
COc1cc(C(=O)NCc2ccc(OCCN(C)C)cc2)cc(OC)c1OC [Trimethobenzamide hydrochloride] | -0.217 ± 4.2
COc1ccc2c(c1)c(CC(=O)OCC(=O)O)c(C)n2C(=O)c1ccc(Cl)cc1 [Acemetacin] | 1.2 ± 0.59
CCN(CC)CCNC(=O)c1cc(Br)c(N)cc1OC [Bromopride] | 1.57 ± 1.2
